Data taken from PubChem BioAssay (NCATS).
Calls of active or inactive are those of the source. The call rests on the fitted dose curve; in most records, active means well fitted curve in the direction sought with a large enough effect; inconclusive means small, poorly fitted or top-dose-only effect, or another doubt; inactive means no such curve, though single readings can be large; an effect the other way counts as inactive or inconclusive.

test system: not listed separately; experiment: Confirmation and Secondary Assay for Modulators of Hemoglobin Beta Chain Splicing at IVS2 705 locus (AID 930); conditions: HeLa EGFP-705 splicing reporter, GFP fluorescence, 48 h; series mostly up to 46.1 µM; activation: at the top concentration;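 further: HeLa cells stably expressing the EGFP-705 splicing reporter; GFP fluorescence per well restored by corrected splicing of the IVS2-705 intron in EGFP; % of control where 0% means no effect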
Procedure, shortened: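 Fluorescence gain (488 nm laser, 500-520 nm PMT) reflects restored correct splicing of a mutant IVS2-705 intron inside EGFP in stably transfected HeLa cells after 2-day compound treatment.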

SMILES	activation
CN1CCN(C(c2ccccc2)c2ccccc2)CC1	0.213% (inactive)
COc1ccc(C2C(=O)c3ccccc3C2=O)cc1	-0.113% (inactive)
CCN(CC)C(=O)N1CCN(C)CC1	1% (inactive)
CCCCOc1ccc(C(=O)CCN2CCCCC2)cc1	3.27% (inactive)
CC(=O)Nc1c(I)cc(I)c(C(=O)O)c1I	0.646% (inactive)
CO/N=C1\CN(c2nc3c(cc2F)c(=O)c(C(=O)O)cn3C2CC2)CC1CN (centres undefined)	0.925% (inactive)
O=C(COc1ccc(Cl)cc1)N1CCN(Cc2ccc3c(c2)OCO3)CC1	5.08% (inactive)
CN1CCC(=C2c3ccccc3Sc3ccccc32)CC1	0.768% (inactive)
Cc1c(C(N)=O)cc([N+](=O)[O-])cc1[N+](=O)[O-]	-1.15% (inactive)
COc1ccc(CCN2CCC(Nc3nc4ccccc4n3Cc3ccc(F)cc3)CC2)cc1	-0.253% (inactive)
COc1c(C)c2c(c(O)c1C/C=C(\C)CCC(=O)O)C(=O)OC2	1.5% (inactive)
CC(C)(C)CC(C)(C)c1ccc(O)c(Cc2ccc(Cl)cc2Cl)c1	0.459% (inactive)
COc1c2occc2c(OC)c2c(=O)cc(C)oc12	0.0409% (inactive)
O=C1OCCN1/N=C/c1ccc([N+](=O)[O-])o1	-1.63% (inactive)
CC(Cc1cccc(C(F)(F)F)c1)NCCOC(=O)c1ccccc1 (centres undefined)	-0.362% (inactive)
OC(CCN1CCCCC1)(c1ccccc1)c1ccccc1	-1.26% (inactive)
O=C(OCC(O)CO)c1ccccc1Nc1ccnc2cc(Cl)ccc12 (centres undefined)	1.01% (inactive)
CCOc1ccc2nc3cc(N)ccc3c(N)c2c1	1.1% (inactive)
Cc1cc(=O)n(-c2ccccc2)n1C	0.779% (inactive)
CCN(CCCCOC(=O)c1ccc(OC)c(OC)c1)C(C)Cc1ccc(OC)cc1 (centres undefined)	0.439% (inactive)
COc1ccc(OC)c(C(O)CNC(=O)CN)c1 (centres undefined)	-0.679% (inactive)
CN(C(=O)CN(CCO)CC(=O)N(C)C(C)(C)Cc1ccccc1)C(C)(C)Cc1ccccc1	-1.35% (inactive)
CC(=O)N(O)CCCCCNC(=O)CCC(=O)N(O)CCCCCNC(=O)CCC(=O)N(O)CCCCCN	2.43% (inactive)
C/C=C(/C(=C/C)c1ccc(O)cc1)c1ccc(O)cc1	0.671% (inactive)
CCC(=O)c1c(O)cc(O)cc1O	0.285% (inactive)
CNCCC=C1c2ccccc2CCc2ccccc21	4.38% (inactive)

biological target: Pyruvate kinase (Leishmania mexicana) (UniProt Q27686); experiment: qHTS Validation Assay for Inhibitors of Leishmania Mexicana Pyruvate Kinase (AID 945);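 further: 0% = DMSO only neutral control wells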; conditions: purified L. mexicana pyruvate kinase, enzyme activity, E451W mutant enzyme; series mostly up to 57.5 µM; activity change, negative = inhibition: at the top concentration
Sequence (Q27686 2-499 E452W): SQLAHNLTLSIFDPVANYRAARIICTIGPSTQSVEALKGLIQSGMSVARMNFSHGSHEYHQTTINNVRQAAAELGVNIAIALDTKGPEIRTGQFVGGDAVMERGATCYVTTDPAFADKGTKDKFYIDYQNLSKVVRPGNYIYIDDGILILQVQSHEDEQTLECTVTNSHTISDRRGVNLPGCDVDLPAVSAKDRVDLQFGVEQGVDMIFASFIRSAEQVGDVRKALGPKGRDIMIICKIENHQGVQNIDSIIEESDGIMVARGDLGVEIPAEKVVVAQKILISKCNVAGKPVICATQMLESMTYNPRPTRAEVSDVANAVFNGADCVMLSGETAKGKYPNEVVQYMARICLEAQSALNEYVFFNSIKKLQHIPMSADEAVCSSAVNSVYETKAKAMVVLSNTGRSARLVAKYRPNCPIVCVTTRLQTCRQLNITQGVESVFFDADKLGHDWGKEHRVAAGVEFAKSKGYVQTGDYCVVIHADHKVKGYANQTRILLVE
Procedure, shortened: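 Compounds are tested as eight-point concentration series. Reactions contain 0.2 nM LmPYK E451W, 0.5 mM PEP, 0.1 mM ADP, 7 mM MgCl2 and 50 mM KCl at pH 7.2, run 1 h at room temperature, then read by PKLight luminescence.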

SMILES	activity change, negative = inhibition
CC(C)COC(=O)OCN1C(=O)CN(CCN2CC(=O)N(COC(=O)OCC(C)C)C(=O)C2)CC1=O	-4.3% (inactive)
CCCC1O[C@@H]2C[C@H]3[C@@H]4CCC5=CC(=O)C=C[C@]5(C)[C@H]4[C@@H](O)C[C@]3(C)[C@]2(C(=O)CO)O1 (some centres undefined)	7.8% (inactive)
CNCCC=C1c2ccccc2CCc2ccccc21	6.77% (inactive)
